# LGR2 antag = blocks bursicon-induced cAMP signaling via Drosophila LGR2. HEK293 LGR2, CRE-luciferase, bursicon-stimulated, 4 h. inhibition, % at 9.99 µM. hit rate 0.35% among 380,000;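 active = drop in luminescence signal, shown as inhibition above about 50% in the replicate tests, limit read from the data, passing the limit was not always enough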;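 also: agonist challenge used bursicon conditioned medium at about half maximal strength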
# PAX8 reporter = inhibitors of PAX8 transcriptional activity in RMG-I cells; hit rate 1.2% among 360,000; RMG-I TPO-luciferase reporter, SteadyGlo, 24 h; inhibition, % at 12.6 µM;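 active = mean replicate inhibition at least 60% with every replicate also reaching 60%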;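 also: luciferase light reporting Pax8 driven TPO promoter activity; plate controls were median of neutral control wells for no effect and mitoxantrone controls for full effect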
# Ecoli rRNA inh = inhibits bacterial ribosomal RNA function over humanized ribosomes. GFP signal change (wild-type ribosome), % (concentration not given with the values). E. coli WT GFP vs humanized-ribosome RFP mutants, fluorescence, 24 h; hits give low values; DMSO median 0, no signal -100. hit rate 1.6% among 350,000;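 active = significant combined selectivity score with lowered wild-type GFP, culture density cut under 30%, mutant RFP and density less affected; inactive = any of these conditions unmet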
# PGC1a acetyl inh = PGC1a acetylation modulation, inhibitor mode. inhibition, % at 15.6 µM. hit rate 0.17% among 350,000. U2OS PGC1a acetylation, AlphaScreen anti-acetyl-lysine; with virally co-expressed GCN5 acetyltransferase;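 active = every replicate shows inhibition of at least 40%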;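 also: 0% = neutral control wells and 100% = positive control wells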
# SIRT5 block = sirtuin-5 (human) deacylase inhibition. Q9NXA8. Purified SirT5, succinyl-peptide AMC, trypsin-coupled fluorescence. inhibition, % at 15 µM. hit rate 1.1% among 330,000; in the data active = inhibition above about 15%
# Target sequence (Q9NXA8 whole entry, looked up): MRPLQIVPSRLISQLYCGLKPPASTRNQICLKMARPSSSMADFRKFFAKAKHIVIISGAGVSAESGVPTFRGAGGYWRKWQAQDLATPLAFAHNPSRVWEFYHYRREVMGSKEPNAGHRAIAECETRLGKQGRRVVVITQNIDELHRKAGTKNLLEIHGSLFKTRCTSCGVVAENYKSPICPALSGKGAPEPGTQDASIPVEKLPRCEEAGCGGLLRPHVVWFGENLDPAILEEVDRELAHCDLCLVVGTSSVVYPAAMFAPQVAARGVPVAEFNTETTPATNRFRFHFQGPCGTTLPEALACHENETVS
# EWS-Fli inh = EWS/Fli transcriptional activity inhibition; inhibition, % at 12.6 µM; hit rate 0.67% among 350,000; A673 NR0B1-luciferase reporter, viability-normalised;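 active = mean inhibition of at least 50% after viability correction, with every replicate also passing that limit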;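 also: firefly luciferase signal divided by Alamar Blue viability fluorescence both relative to DMSO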
# Numbers without * were called inactive; ? = inconclusive; / = not tested or not shown; ! = a repeat was not active. Shown are actives, neighbours in structure and some others; about 3.4% of the full set was active somewhere.
SMILES,LGR2 antag,PAX8 reporter,Ecoli rRNA inh,PGC1a acetyl inh,SIRT5 block,EWS-Fli inh
O=C(C[C@H]1C[C@H](C(=O)N2CCOCC2)[C@@]2(CCC3CCCC3)c3[nH]c4cc(-c5ccco5)ccc4c3CCN2C1=O)NCc1ccco1,-3,3,/,-7,28*,5
O=C([C@H]1[C@H](CO)[C@H]2Cn3c(cccc3=O)[C@H]2N1Cc1ccccc1)N1CCCCC1,-30,3,1,/,-6,-1
Clc1ccc(-n2nnnc2-c2cnc3ccccc3c2-c2ccccc2)cc1,/,4,-21*,-4,-4,20
CCC[C@@H]1C[C@@H](C(=O)NC(C(C)Cl)[C@H]2O[C@H](SC)[C@H](O)[C@@H](O)[C@H]2O)N(C)C1 (stereo not given in full),2,6,/,4,-5,-7
COc1ccc(Cl)cc1NC(=O)CCN1CCN(Cc2ccccc2)CC1,-7,19,-12,/,22*,15
NC(=O)COC(=O)CC(NC(N)=O)c1ccc(Cl)cc1 (stereo not given),17,-12,-1,107*,-4,-15
Nc1nc(N)nc(-c2ccc(Oc3ccccc3)cc2)n1,-38,/,-34*,-14,-1,8
CCCCNc1c(-c2cccc(-c3ccc(OC)cc3)c2)nc2ccc(C)cn12,68*,5,13,/,/,9
COc1ccc(S(=O)(=O)N[C@H]2CC[C@@H](CC(=O)N3CCc4ccccc4C3)O[C@H]2CO)cc1,20,9,2,10,11,-5
Cc1noc(C)c1S(=O)(=O)Nc1ccc2c(c1)C(=O)N([C@H](C)CO)C[C@@H](C)[C@@H](CN(C)Cc1ccc(C(F)(F)F)cc1)OCCCC[C@@H](C)O2,-9,59,-2,-5,24*,/
Cc1c(-c2ccc(OCCN3CCOCC3)cc2)c(=O)oc2ccc3ccccc3c12,18,-11,2,/,19*,-2
CC(C)(C)c1ccc(C(=O)O/N=C(\N)Cc2cccs2)cc1,-107,-51,-17,0,34*,-65
COc1cccc(-c2cn(CC[C@@H]3CC[C@@H](NS(=O)(=O)Cc4ccccc4)[C@H](CO)O3)nn2)c1,23,-61,-7,-7,-4,-69
CC(=O)Nc1ccc(S(=O)(=O)Nc2cc(Cl)ccc2N2CCOCC2)cc1,-18,21,-8,10,0,4
CC1Cc2ccccc2N1c1ncnc(N)c1[N+](=O)[O-] (stereo not given),64*,-15,1,/,1,7
Cc1nn(-c2ccc3ccccc3c2)c(=O)c2ccccc12,-1,-72,-8,2,1,-45
C[C@H]1CCCCO[C@@H](CN(C)Cc2ccc(C(F)(F)F)cc2)[C@@H](C)CN([C@@H](C)CO)C(=O)c2cc(NS(C)(=O)=O)ccc2O1,17,2,6,-2,/,10
CC(C)(C)C1CCc2c(sc(NC(=O)CSc3ncn[nH]3)c2C#N)C1 (stereo not given),/,22,/,/,/,/
C[C@@H]1CN([C@@H](C)CO)S(=O)(=O)c2ccc(C#Cc3ccccc3F)cc2O[C@@H]1CN(C)C(=O)c1ccc2c(c1)OCO2,6,78*,-6,3,26*,18
CCC(=O)Nc1sc(Cc2ccccc2)c(C)c1C(N)=O,-11,-8,-51,4,0,-2
COc1ccc(S(=O)(=O)N(C)C[C@H]2Oc3ccc(NC(=O)Nc4ccc(F)cc4)cc3C(=O)N([C@H](C)CO)C[C@@H]2C)cc1,13,/,-4,9,1,3
COc1ccc(OC)c(NC(=O)CSc2nnc(CNC(=O)c3ccco3)o2)c1,/,3,/,52,/,/
Cc1ccc(S(=O)(=O)CCC(=O)c2ccc(O)cc2O)cc1,/,97*,/,-1,/,/
CCCC#Cc1ccc2c(c1)O[C@H](CN(C)C(=O)c1ccccc1F)[C@@H](C)CN([C@H](C)CO)S2(=O)=O,6,/,-8,-11,14,20
CCOC(=O)N1CCC(N(CCN(C)C)C(=S)Nc2cccc(OC)c2)CC1,-16,4,12,?,-3,0
SMILES,LGR2 antag,PAX8 reporter,Ecoli rRNA inh,PGC1a acetyl inh,SIRT5 block,EWS-Fli inh
CCCc1ccc(OCc2ccc(C(=O)O)o2)c(OC)c1,/,/,/,45,/,/
COc1cccc(NC(=O)N2C[C@H](O)COC[C@H]3O[C@@H](CC(=O)NCCCN4CCOCC4)CC[C@@H]32)c1,-4,/,-2,3,/,/
O=C(O)CCCC(=O)NCc1c(Cl)cccc1Sc1ccc(Cl)cc1,/,-6,/,2,4,8
COc1c(O)cc2c(c1O)[C@@H]1OC(CO)C(O)C(O)[C@H]1OC2=O (stereo not given in full),11,-14,/,-1,4,-17
O=C(N/N=C/c1cccc2ccccc12)c1cccs1,-103,-197,-15,/,18*,-90
COc1ccc(/C=N/Nc2cc(C)nc3c(C)cccc23)cc1,3,16,-51,/,-5,67*
Cc1nc2sc(-c3ccccc3)cc2c(=O)n1/N=C/N(C)C,-20,-150,-4,36,0,-59
COc1cccc(C(=O)Nc2ccc3c(c2)C(=O)N(C)C[C@H](OC)[C@H](C)CN(C(C)=O)[C@@H](C)CO3)c1,-9,1,1,-14,1,-3
Cc1ccc(-c2cnc3c(c2)C(=O)N([C@H](C)CO)C[C@H](C)[C@@H](CN(C)Cc2ccccc2F)O3)cc1,3,3,-1,-8,13*!,3
CC(C)(C)NC(=O)NC(=O)C[n+]1ccc(Cc2ccc([N+](=O)[O-])cc2)cc1,18,14,-14*,/,2,19
CN(C)CC(=O)N1[C@@H](CO)[C@@H](c2ccccc2)C12CN(C(=O)c1ccccc1)C2,3,/,5,4,-3,-2
CN1CCN(C(=O)C[C@@H]2CC[C@@H]3[C@H](COC[C@@H](O)CN3C(=O)C3CC3)O2)CC1,-3,6,-2,-1,-7,-4

# Screening data: PubChem BioAssay, Broad Institute
